Among the data in PubChem BioAssay (NCATS) are Potency and outcome values, retold here.

Results filed as inconclusive are left out. Active and inactive are the calls of the source. Calls follow the shape of the dose curve; as a rule, active = well fitted curve in the direction sought with a large enough effect; inconclusive = small, poorly fitted or top-dose-only effect, or another doubt; inactive = no such curve, though single readings can be large; an effect the other way counts as inactive or inconclusive.

Assay [1] is described as follows: qHTS of pediatric cancer cell lines to identify multiple opportunities for drug repurposing: Confirmatory screen for OHS-50 cells (AID 1347128).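 Also: compound exposure lasted 48 h at 37 degrees C; nearly all actives have a fitted effect of over 55% in size.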 Also: potency is read from the fitted curve at half-maximal effect. As to conditions: OHS-50 osteosarcoma cells viability; series mostly up to 45.9 µM. In short, it runs like this: (§1)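 Cells (500-1,000/well) rested 5 h, then received compounds for 48 h; metabolically active cells were measured by CellTiter-Glo luminescence. Final concentrations spanned up to 46 µM (MIPE, 11-point) or 0.59 nM-46 µM (NPC, 8-point) in primary screens, 11-point in follow-ups.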

A short description of assay [2]: qHTS of pediatric cancer cell lines to identify multiple opportunities for drug repurposing: Confirmatory screen for SK-N-SH cells (AID 1347129).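 Also: cells exposed to compound for 48 h before viability read; nearly all actives have a fitted effect of over 60% in size.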 Also: potency is read from the fitted curve at half-maximal effect. As to conditions: SK-N-SH neuroblastoma cell viability; series mostly up to 46.1 µM. An outline of the steps: as §1
Assay [3] deals with N-terminal Xaa-Pro-Lys N-methyltransferase 1 (Homo sapiens) (UniProt Q9BV86). Nature of the assay: qHTS Assay for Inhibitors of N-terminal methyltransferase 1 (NTMT1): LOPAC validation of the NTMT1 SAHH-coupled ThioGlo3 Assay (AID 1347143).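 Also: SAH from peptide methylation measured as thiol fluorescence via SAHH coupling and ThioGlo3; nearly all actives have a fitted effect of over 70% in size.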 As to conditions: recombinant NTMT1, SAHH-coupled ThioGlo3 fluorescence; series mostly up to 114 µM. In short, it runs like this: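 Inhibition of NTMT1 methylation of peptide SPKRIA is followed by converting SAH with SAHH and labelling the released thiol with ThioGlo3. Plates are read at 340/450nm before and 30 min after reagent addition, both at room temperature.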
N-terminal Xaa-Pro-Lys N-methyltransferase 1 (Homo sapiens), sequence (Q9BV86 whole entry, looked up): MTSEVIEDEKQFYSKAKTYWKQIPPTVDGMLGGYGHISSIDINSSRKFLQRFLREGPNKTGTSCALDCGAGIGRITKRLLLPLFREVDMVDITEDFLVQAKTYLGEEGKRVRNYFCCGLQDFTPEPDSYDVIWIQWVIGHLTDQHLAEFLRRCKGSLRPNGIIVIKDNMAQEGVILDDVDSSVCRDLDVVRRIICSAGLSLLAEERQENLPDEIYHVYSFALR
(In qHTS, concentration-response curves come from the screen itself.)

Assay [4] has as its system Zika virus NS2B-NS3 protease (unlinked). Put plainly: Optimization of GU AMC qHTS for Zika virus inhibitors: Unlinked NS2B-NS3 protease assay (AID 1347151). Also: nearly all actives have a fitted effect of over 80% in size. The following applies: recombinant ZIKV NS2B-NS3 protease, fluorogenic AMC substrate; series mostly up to 52.5 µM. In short, it runs like this: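 Unlinked protease (25 nM final); buffer 10 mM Tris-HCl pH 8.0 + 0.01% Tween 20; AMC substrate; 15 min RT, dark; Δfluorescence normalized to no-inhibitor/no-enzyme controls; 4-parameter Hill fit.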

Assay [5] relates to Zika virus NS2B-NS3 protease. Nature of the assay: Primary screen GU AMC qHTS for Zika virus inhibitors (AID 1347154). Also: nearly all actives have a fitted effect of over 70% in size. The following applies: Zika NS2B-NS3 unlinked protease, AMC fluorogenic substrate; series mostly up to 54.1 µM. An outline of the steps:
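Fluorogenic AMC-substrate cleavage by noncovalent NS2B-NS3 protease complex (25 nM, pH 8.0 Tris buffer with Tween 20) followed for 15 minutes at room temperature (~20% conversion). Percent inhibition from ex340/em450 signal change, fitted by 4-parameter Hill equation.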

For assay [6], the target named is Lysine-specific demethylase 5B (Homo sapiens) (UniProt Q9UGL1). Put plainly: Optimization screen for KDM5B Histone Demethylases FDH coupled qHTS against the LOPAC library (AID 1347166). The following applies: KDM5B demethylation, FDH-coupled NADH fluorescence (FDH is formaldehyde dehydrogenase); series mostly up to 57.5 µM. In short, it runs like this:
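KDM5BDeltaAP (200nM final) preincubated 10 min with compound, then 12.5uM H3K4Me3, 25uM a-ketoglutarate, ascorbate, Fe(II), NAD+ and FDH added; 50mM HEPES pH 7.5, 0.01% Tween-20. NADH fluorescence (340/450 nm) change over 30 min, room temperature.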

Assay [7] can be described thus: qHTS to identify inhibitors of the type 1 interferon - major histocompatibility complex class I in skeletal muscle: primary screen against the NCATS LOPAC collection (AID 1347405).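 Also: lytic HiBiT luminescence reporting HLA-B protein level.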 As to conditions: iHSKM muscle cells, IFN-b-induced MHC-I HiBiT luminescence, 24 h; series mostly up to 45.9 µM. In short, it runs like this: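 CRISPR-engineered immortalized human myoblasts (C25cl48) with HiBiT fused to endogenous HLA-B*08:01, stimulated with 4 ng/ml IFN-beta. LOPAC compounds tested as a 7-point 1:4.3 titration (top 46 uM final), 24 h at 37 C; lytic HiBiT luminescence read.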

The nature of assay [8]: qHTS to identify inhibitors of the type 1 interferon - major histocompatibility complex class I in skeletal muscle: primary screen against the NCATS Pharmaceutical Collection (AID 1347407). The following applies: human skeletal muscle cells, IFN-b-induced MHC-I HiBiT luminescence, 24 h; series mostly up to 45.9 µM. In short, it runs like this:
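Luminescence from HiBiT-tagged endogenous HLA-B*08:01 served as the read-out of IFN-beta-induced MHC class I in CRISPR-engineered C25cl48 myoblasts. Cells received 4 ng/ml IFN-beta plus compound (high final 46 uM, […]) for 24 h.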

Assay [9] can be described thus: qHTS for inhibitors of adenylyl cyclases using a fission yeast platform: a pilot screen against the NCATS LOPAC library (AID 1347410). As to conditions: S. pombe CHP2027, fbp1-GFP fluorescence, 18 h, yeast expressing mammalian AC9 and human GNAS; series mostly up to 57.5 µM. An outline of the steps:
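Fission yeast qHTS: CHP2027 cells (AC9-GNAS-PDE4D2, fbp1-GFP), 5x10^6 cells/mL working density, EMM + His/Lys/Ura; LOPAC at up to 57 µM final; 18 h dark, 30C; GFP by laser cytometry. DPI positive control, DMSO vehicle.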

For assay [10], the system named is Zika virus NS2B-NS3 protease (unlinked complex). Nature of the assay: Primary screen GU Rhodamine qHTS for Zika virus inhibitors: Unlinked NS2B-NS3 protease assay (AID 1347159). Also: nearly all actives have a fitted effect of over 60% in size. Also: potency is read from the fitted curve at half-maximal effect. The following applies: Recombinant ZIKV NS2B-NS3 protease, Rhodamine110 substrate fluorescence; series mostly up to 107 µM. An outline of the steps:
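Noncovalent NS2B hydrophilic domain/NS3 protease complex (25 nM final) in 10 mM Tris-HCl pH 8.0, 0.01% Tween 20, preincubated 15 min with compounds (up to 114 microM), then 1.5 microM Rhodamine110 substrate. Fluorescence change over 15 min fitted to 4-parameter Hill.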

The subject of assay [11] is Zika virus NS2B-NS3 protease (linked construct). Nature of the assay: Primary screen NINDS Rhodamine qHTS for Zika virus inhibitors (AID 1347160). Also: nearly all actives have a fitted effect of over 55% in size. As to conditions: purified NS2B-NS3 protease, Rhodamine110 substrate fluorescence; series mostly up to 57.1 µM. In short, it runs like this:
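Purified NS2B-NS3 protease with the NS2B hydrophilic domain joined by a flexible linker (25 nM) in 10 mM Tris-HCl pH 8.0, 0.01% Tween 20, preincubated 15 min at RT with compound; Rhodamine110 peptide substrate 1.5 µM; fluorescence change over 15 min; 4-parameter Hill fit.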

Lysine-specific demethylase 5B (Homo sapiens), sequence (Q9UGL1 whole entry, looked up): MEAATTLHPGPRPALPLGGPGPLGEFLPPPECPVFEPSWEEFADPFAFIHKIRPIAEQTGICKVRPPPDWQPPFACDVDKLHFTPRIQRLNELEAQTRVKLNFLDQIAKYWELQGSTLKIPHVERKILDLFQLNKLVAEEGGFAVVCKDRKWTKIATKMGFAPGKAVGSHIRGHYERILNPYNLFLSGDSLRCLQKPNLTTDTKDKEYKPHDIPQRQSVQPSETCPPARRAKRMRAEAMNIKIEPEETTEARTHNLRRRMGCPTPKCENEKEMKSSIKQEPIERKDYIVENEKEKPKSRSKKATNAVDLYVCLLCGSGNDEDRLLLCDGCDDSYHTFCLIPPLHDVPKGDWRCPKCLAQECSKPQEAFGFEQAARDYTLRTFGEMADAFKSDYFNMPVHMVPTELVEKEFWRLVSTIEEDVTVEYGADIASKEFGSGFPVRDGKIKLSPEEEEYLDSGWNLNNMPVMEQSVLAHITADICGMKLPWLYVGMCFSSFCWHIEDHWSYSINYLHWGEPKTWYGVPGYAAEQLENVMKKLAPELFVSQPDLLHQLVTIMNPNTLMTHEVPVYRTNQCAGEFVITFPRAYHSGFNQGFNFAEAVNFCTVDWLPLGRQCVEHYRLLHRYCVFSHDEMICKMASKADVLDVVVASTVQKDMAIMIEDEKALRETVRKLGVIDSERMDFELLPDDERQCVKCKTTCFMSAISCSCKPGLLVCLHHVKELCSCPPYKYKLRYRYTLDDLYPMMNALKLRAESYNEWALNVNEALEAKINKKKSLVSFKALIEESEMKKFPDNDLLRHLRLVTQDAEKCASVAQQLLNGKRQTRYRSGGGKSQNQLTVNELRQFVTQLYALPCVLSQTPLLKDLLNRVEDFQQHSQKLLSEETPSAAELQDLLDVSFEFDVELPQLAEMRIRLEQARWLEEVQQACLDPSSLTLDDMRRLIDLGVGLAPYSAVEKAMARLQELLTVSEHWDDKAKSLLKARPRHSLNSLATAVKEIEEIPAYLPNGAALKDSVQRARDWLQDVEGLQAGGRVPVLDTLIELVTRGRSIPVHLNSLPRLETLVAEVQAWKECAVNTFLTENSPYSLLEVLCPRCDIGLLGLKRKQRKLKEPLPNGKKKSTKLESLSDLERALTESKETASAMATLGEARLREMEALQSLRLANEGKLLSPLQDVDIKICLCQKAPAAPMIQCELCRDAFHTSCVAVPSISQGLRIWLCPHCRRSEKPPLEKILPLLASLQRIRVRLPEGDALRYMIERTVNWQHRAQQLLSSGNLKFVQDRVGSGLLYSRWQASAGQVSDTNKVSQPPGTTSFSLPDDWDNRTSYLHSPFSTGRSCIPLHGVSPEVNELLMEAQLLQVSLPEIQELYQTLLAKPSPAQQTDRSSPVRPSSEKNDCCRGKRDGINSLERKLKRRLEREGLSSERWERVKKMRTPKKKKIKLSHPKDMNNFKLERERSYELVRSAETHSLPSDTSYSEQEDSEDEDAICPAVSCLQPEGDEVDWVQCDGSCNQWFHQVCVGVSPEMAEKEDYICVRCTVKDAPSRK

Regarding `Nc1nc2ccc(OC(F)(F)F)cc2s1`, the Potency in [1] was 18.5 µM (active). Also, the Potency result in assay [2], in assay [3], in [4], in assay [5] and in assay [7] was “inactive” throughout. Further, the compound was called inactive in assay [6], in assay [8] and in assay [9].
`CCC(C)n1ncn(-c2ccc(N3CCN(c4ccc(OC[C@H]5CO[C@](Cn6cncn6)(c6ccc(Cl)cc6Cl)O5)cc4)CC3)cc2)c1=O` (some centres not stated): in assay [2], the Potency was 14.8 µM (active). The Potency entry in [5], in assay [10] and in [11] was “inactive” in each case. Further, the compound was classed as inactive in assay [8].
On to `NC(=O)c1ccc(I)c([N+](=O)[O-])c1`, for which the Potency entry in assay [1] and in assay [5] was “inactive” throughout. Further, in assay [2], the Potency is 55.4 µM (active).
For the compound `COc1cc(Nc2ncc3c(n2)-c2ccc(Cl)cc2C(c2c(F)cccc2OC)=NC3)ccc1C(=O)O`, the Potency entry in [1], in [5] and in assay [11] was “inactive” throughout. Also, in assay [10], the Potency was 20 µM (active).
`O=NN(CCCl)C(=O)NCCCl`: the Potency result in assay [1], in assay [2], in assay [4], in assay [5] and in assay [7] was “inactive” in each case. The compound was called inactive in assay [6], in assay [8] and in [9].
As to `COc1cc2nccc(Oc3ccc(NC(=O)NC4CC4)c(Cl)c3)c2cc1C(N)=O`, the Potency result in assay [2], in [5] and in assay [11] was “inactive” each time.
Take `COc1ccc(-c2oc3cc(OC)ccc3c2C(=O)c2ccc(C#N)cc2)cc1`: the Potency result in assay [1], in assay [2] and in assay [5] was “inactive” each time.
With `NCCCC(N)(C(=O)O)C(F)F` (configuration not stated), the Potency entry in [1], in [2], in [3], in [4], in assay [5] and in assay [7] was “inactive” each time. For the same compound, the outcome in assay [6], in [8] and in assay [9] was inactive.
On to `Cc1cn[nH]c1`, for which the Potency entry in assay [1], in assay [2], in assay [4], in [5] and in [7] was “inactive” each time. The outcome in assay [6], in [8] and in assay [9] was inactive.
With `C#Cc1cccc(Nc2ncnc3cc(OCCOC)c(OCCOC)cc23)c1`, the Potency entry in assay [2], in assay [5], in [10] and in [11] was “inactive” throughout.
Turning to `CCCS(=O)(=O)Nc1ccc(F)c(C(=O)c2c[nH]c3ncc(-c4ccc(Cl)cc4)cc23)c1F`, the Potency result in [2], in assay [5] and in assay [11] was “inactive” each time.
As to `Cc1c(CN2CCN(C(=O)C(C)C)CC2)sc2c(N3CCOCC3)nc(-c3cnc(N)nc3)nc12`, the Potency in assay [1] is 1.04 µM (active); in assay [2] it was 1.05 µM (active). The Potency entry in assay [5] was “inactive”.
Consider `CCOc1cc(N2CCC(O)CC2)ccc1Nc1ncc2c(n1)N(C)c1ccccc1C(=O)N2C`, for which the Potency in assay [2] was 7.43 µM (active). Further, in [5], the Potency result was “inactive”.
`CC(C=CC1=C(C)CCCC1(C)C)=CC=CC(C)=CC(=O)O`: the Potency result in assay [1], in assay [2] and in [5] was “inactive” throughout.
